From ChEMBL document CHEMBL3988442, “University of Dundee, Small-Polar-MMV Screening Library” (2021) come the findings set out here.

Among all 69,000 compounds or so, about 420 (0.61%) showed an effect of 50% or more. The sample as a whole holds a higher share of strong results than the screen did.

In this assay the target is T1, Histidine--tRNA ligase (Leishmania infantum) (UniProt A4I591).
T1 sequence (whole entry): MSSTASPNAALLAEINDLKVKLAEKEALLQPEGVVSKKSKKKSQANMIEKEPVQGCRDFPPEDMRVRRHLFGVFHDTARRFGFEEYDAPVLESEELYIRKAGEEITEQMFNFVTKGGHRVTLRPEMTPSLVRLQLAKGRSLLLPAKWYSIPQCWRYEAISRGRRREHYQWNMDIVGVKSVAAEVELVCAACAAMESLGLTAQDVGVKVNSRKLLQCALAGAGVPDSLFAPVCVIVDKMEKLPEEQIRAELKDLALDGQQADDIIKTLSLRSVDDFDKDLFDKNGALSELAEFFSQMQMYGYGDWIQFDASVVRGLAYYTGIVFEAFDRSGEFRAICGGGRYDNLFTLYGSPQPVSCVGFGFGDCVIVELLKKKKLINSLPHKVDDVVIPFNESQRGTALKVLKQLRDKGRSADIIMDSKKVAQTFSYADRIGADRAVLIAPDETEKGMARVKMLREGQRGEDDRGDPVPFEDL
Put plainly: Leishmania infantum Histidine tRNA synthetase (LdHisRS). Format: functional. To be noted: 30 µM. Set-up: scale not given: in the data most compounds retested in dose-response had high values.
For the molecule `O=C(NC1CCCC1)N1C[C@H]2CN(c3ccccn3)C[C@@]2(C(=O)O)C1`, the Percent Effect was 3.92%. As for `CNc1[nH]nc(N)c1C(=O)Nc1ccc(OC)cc1`, the Percent Effect stood at 27.5%. Under `CC(C)c1ccc(C(CN)N2CCc3sccc3C2)cc1` (stereo not drawn) stands 17.8%. With `CC(C)C(=O)N1CC[C@H]2N(C)CC[C@@]2(C(=O)Nc2cccnc2)CC1`, the Percent Effect is 8.11%. To `O=S(=O)(c1cccnc1)N1C[C@@H]2COC[C@]2(COCC2CC2)C1` belongs 1.75%; to `c1cc2nccc(CC3CCCN(Cc4c[nH]cn4)CC3)c2cn1` (stereo not drawn), 24.7%; to `Cn1cccc1C(=O)NC[C@]12COC[C@H]1CN(Cc1nccs1)C2`, 12.8%. To `COCC(C)NC(=O)c1cncc(Br)c1` (stereo not drawn) belongs 19.2%.

For `Cc1nn(C)c(C)c1C1CCCN1Cc1nc(C)c2ccccc2n1` (stereo not drawn), the Percent Effect is 46%.

On to `Cc1nccc(C2CN(Cc3ccc(-c4ccccc4C(=O)O)o3)C2)n1`, for which the Percent Effect came out at 12.7%. Under `CCCc1ccc(CN2CCN(c3ncccn3)[C@@H]3CS(=O)(=O)C[C@@H]32)o1` stands 13.2%; under `O=C(c1ccco1)N1CC[C@H]2[C@H]1CCN2CC1CCOCC1`, 6.57%. Under `COC[C@@]12CCO[C@@H]1CCN(C(=O)Cc1ccccc1F)C2` stands 11.4%; under `CN(C(=O)c1ccccn1)c1nnc(C2CCOC2)s1` (stereo not drawn), 5.59%.

In the case of `CSc1nc(N)cc(N2C[C@@H]3CC[C@H](C2)N(Cc2cscn2)C3=O)n1`, the Percent Effect worked out at 11%. On to `CCn1nc2c(cc1=O)CN(c1ncnc3sccc13)CC2`, for which the Percent Effect is 102%. Turning to `Cc1ccc(CN2C[C@@H]3CN(CC4CCOCC4)CCO[C@@H]3C2)s1`, the Percent Effect is 19%. With `CC1CCN(c2ncc3c(n2)CN(c2ccc(F)cc2)C3=O)CC1`, the Percent Effect stood at 12.4%. As to `CNC[C@H]1CC[C@H](c2cc(CN(C)S(=O)(=O)N(C)C)n(C)n2)CC1`, the Percent Effect was -50%. For the molecule `COCC(O)CNc1cncc(Br)c1` (stereo not drawn), the Percent Effect was 60.3%. In the case of `O=C(Nc1nccs1)c1csc(NC2CCCC2)n1`, the Percent Effect stood at 66.3%. To `COc1ccc(CN2C[C@@H]3OCCN(C)[C@@H]3C2)cc1` belongs 19.3%; to `Cc1ccc(-c2noc(CN3CCc4nn(C)c(=O)cc4C3)n2)cc1`, 70.7%; to `c1ccc2sc(N3CCCN(c4ncnc5c4CCNC5)CC3)nc2c1`, 57.1%. For `CCCS(=O)(=O)N1C[C@H](N(C)Cc2ccco2)[C@@H]2OCCC[C@@H]21`, the Percent Effect worked out at 9%.

As to `CC(C)n1ncc2c1NC(=O)CC2c1ccccc1Cl` (stereo not drawn), the Percent Effect was found to be 22.5%.

Take `Cc1nc(CN(C)C2CCN(Cc3nc4ccccc4s3)C2)no1` (stereo not drawn): the Percent Effect turned out to be 25.8%.

Take `CNC(=O)N1C[C@H]2C[C@H](C(=O)Nc3ccccc3)[C@@H](C1)O2`: the Percent Effect was 19.6%. Take `O=C(C1CCOCC1)N1C[C@H]2CCC[C@@]2(COc2ccccn2)C1`: the Percent Effect came out at 0%. To `Cc1nc(CN2CCc3nc(N4CCCC4)nc(NC(C)C)c3C2)cs1` belongs 92.3%; to `COc1ccccc1CN(C)C(=O)CN1CC(n2nc(C)cc2C)C1`, 40.2%; to `O=C(NC[C@H]1CC[C@H](c2ccnc3ncnn32)CC1)c1ccccn1`, 7.04%. Take `Cc1ncc2c(n1)CN(CC1CCCCO1)CC2` (stereo not drawn): the Percent Effect was 25.7%. On to `CN(C)C[C@H]1OC[C@@H]2CN(C(=O)NCc3cccc(F)c3)CC[C@@H]21`, for which the Percent Effect is 0%. Take `c1cncc(-c2ccc3c(c2)CCC32CCNCC2)c1`: the Percent Effect stood at 20%. Take `CS(=O)(=O)N[C@@H]1COC[C@@H]2CN(Cc3ccoc3)C[C@@H]21`: the Percent Effect worked out at 6.94%. Consider `CCS(=O)(=O)c1cccc(C(=O)Nc2cccc3c2C(=O)N(C)C3=O)c1`, for which the Percent Effect worked out at 21.5%. As for `Cc1sc2nc(CCN)nc(N(CCN(C)C)CC3CCCO3)c2c1C` (stereo not drawn), the Percent Effect stood at 4.42%. `CCn1nnc2c1C(COC)CN(Cc1cccs1)C2` (stereo not drawn): the Percent Effect was determined as 13.5%. In the case of `Cn1cc(CCC(=O)N2C[C@@H]3CC[C@H](C2)N(Cc2ccccn2)C3)cn1`, the Percent Effect worked out at 24.1%. To `CN(c1cccnn1)[C@@H]1CC[C@@H]2CN(Cc3cccc(C(=O)O)c3)C[C@@H]21` belongs 5.63%; to `Nc1cccnc1N1CCC(O)CC1`, 12.5%.

For `COCCN1C[C@@H]2CCCO[C@@H]2[C@H](NC(=O)c2cnccn2)C1`, the Percent Effect amounted to 11.3%. With `CCCS(=O)(=O)N1CCO[C@H]2[C@@H](Oc3cccnc3)CC[C@@H]21`, the Percent Effect came out at 16.4%. For the molecule `NC(=O)[C@@H]1CN2CCN(C(=O)C3CC3)C[C@@H]2[C@H]1c1ccccc1`, the Percent Effect was found to be 2.04%.

For the molecule `CC(=O)Cc1c(C)nn(-c2cncc(N)c2)c1C`, the Percent Effect stood at 64.6%. As for `NC(=O)CN(Cc1ccc(Br)cc1)C(=O)c1ccccn1`, the Percent Effect turned out to be 7.29%. To `O=C1CCCC2=C1C(c1ccc(F)cc1F)Nc1nonc1N2` (stereo not drawn) belongs 14.6%. Take `COc1ccc(CN2C[C@@H]3CC[C@H](C2)N(S(C)(=O)=O)C3)cc1`: the Percent Effect was 10%. As for `CN1[C@@H](C(=O)NCC2CC2)C[C@@H]2CN(Cc3ccco3)C[C@@H]21`, the Percent Effect was 17.1%. Consider `Cn1nc2c(cc1=O)CN(Cc1nnc(-c3ccc(F)cc3)o1)CC2`, for which the Percent Effect was 78.7%. Regarding `O=C(c1ccnnc1)N1CCO[C@H]2[C@@H](OCc3cccnc3)CC[C@@H]21`, the Percent Effect worked out at 25.7%. To `CCCS(=O)(=O)C(C)C(=O)Nc1ccc2oc(C3CC3)nc2c1` (stereo not drawn) belongs 26.8%; to `Cc1ocnc1C(=O)N1CCN(C(=O)CC(C)C)[C@@H]2CS(=O)(=O)C[C@@H]21`, 6.67%; to `NCC(c1ccc(Cl)cc1)N1CCc2sccc2C1` (stereo not drawn), 13.7%.

With `COc1ccsc1C(=O)Nc1cc(Cl)c(=O)n(C)c1`, the Percent Effect is 103%.

For `CN(C)C[C@H]1OC[C@@H]2CCN(C(=O)c3cccn3C)C[C@@H]21`, the Percent Effect stood at 9.43%. Regarding `O=C(c1cncc(N2CC[C@@]3(O)CCNC[C@H]3C2)n1)N1CCCC1`, the Percent Effect amounted to 0%. Under `Cc1ccc(CN2CCN(Cc3nccn3C)[C@H]3CS(=O)(=O)C[C@H]32)o1` stands 16.8%; under `O=C1[C@@H]2CCN(Cc3ccoc3)C[C@@H]2OCCN1c1ccccc1`, 9.49%. Turning to `O=C1CC(c2ccc(C(=O)O)cc2)c2ncn(-c3cccnc3)c2N1` (stereo not drawn), the Percent Effect worked out at 30%.

Consider `O=C(Nc1cnccn1)[C@@H]1COC[C@H]2CN(C3CCC3)C[C@H]21`, for which the Percent Effect is 12.3%.

Take `CC(=O)NCC1CCN(c2cc(C)nc(-c3ccncc3)n2)CC1`: the Percent Effect was found to be 59.8%. Consider `c1cc(CN2CC[C@@H]3[C@@H](CO[C@H]3CN3CCOCC3)C2)cs1`, for which the Percent Effect stood at 18.1%. Under `O=C(c1cnccn1)N1CCN2C[C@H](OCc3ccccc3F)C[C@H]2C1` stands 1.37%; under `CC(NC(=O)c1coc(COc2cccc(F)c2)n1)c1nnc(N)s1` (stereo not drawn), 54%. In the case of `CC(=O)c1ccc(C(=O)N2C[C@@H]3CC[C@H](C2)N(Cc2ccccc2)C3)s1`, the Percent Effect came out at 30.1%. Take `CCC(=O)N(C)Cc1cccc(OC(C)C)c1`: the Percent Effect is 4.46%.
